Records with an inconclusive call do not appear. Activity calls are given as the source filed them. Calls follow the shape of the dose curve; as a rule, active = well fitted cell-killing curve with a large enough effect; inconclusive = small, poorly fitted or top-dose-only effect; inactive = flat fitted curve, though single readings scatter.

The results in this text go back to PubChem BioAssay (NCATS).
Potency is read from the fitted curve at half-maximal effect.

The experiment is described as follows: qHTS of pediatric cancer cell lines to identify multiple opportunities for drug repurposing: Confirmatory screen for A673 cells (AID 1347110).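 Also: cells exposed to compound for 48 h before the viability read; nearly all actives have a fitted effect of over 65% in size.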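 As to activity change, negative = cytotoxicity: plate controls were DMSO neutral control for no effect and bortezomib positive control for full effect.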 Conditions: A673 Ewing sarcoma cell viability; series mostly up to 45.9 µM; activity change, negative = cytotoxicity: at the top concentration. The source says: Drug repurposing or repositioning has been offered as a strategy for drug development in oncology programs. This approach has special potential for childhood cancers and other rare or orphan diseases, where the expected return on new drug development has been a disincentive to pharmaceuticals.
In this project we exploit the poly-pharmacology of drugs to discover new indications via phenotypic screening of a panel of 19 well-characterized cell lines derived from solid tumors seen in children and adolescents. The goal is to identify approved drugs with previously unrecognized anticancer properties that has the potential to reveal new mechanisms and biological processes involved in carcinogenesis or drug resistance. We employed a titration-based paradigm (quantitative high-throughput screening or qHTS), where all compounds were tested at multiple concentrations for their effect on cell viability. Concentration-response curves (CRCs) were derived directly from the primary screen, and both potency and efficacy values were used to identify compounds with robust bioactivity profiles. We screened the NIH Chemical Genomics Center (NCGC) Pharmaceutical Collection (NPC) and Mechanism Interrogation Plate (MIPE) small molecule collections of approved and investigational compounds against these cell lines; and measured metabolically active cells after 48 hours of compound treatment as a proxy for cell viability.
Assay Submitter: Nathalia J. Martinez, National Center for Advancing Translational Sciences, National Institutes of Health, Rockville, MD, USA; email: natalia.martinez@nih.gov.
[1] Shen, M et al. Quantitative high-throughput phenotypic screening of pediatric cancer cell lines identifies multiple opportunities for drug repurposing. Oncotarget 2017 Dec 19;9(4):4758-4772. PMID 29435139.
The cells were obtained from University of North Carolina (UNC), Pediatric Preclinical Testing Program (PPT), and Coriell Institute (CI).
qHTS cell viability assay:
Cells were assayed in growth media at a density of 500-1,000 cells/well. Five microliters of cells were dispensed into 1,536-well, white, solid-bottom, TC-treated plates (Greiner Bio One) using a multidrop dispenser and incubated at 37 degrees C, 5% CO2, under a humidified atmosphere for 5 hours. Twenty-three nanoliters of compounds and controls (neutral control DMSO or positive control bortezomib at final concentration of 2.3 uM) were subsequently transferred by Kalypsys pintool. For primary screens, the MIPE collection was tested at 11-point dilutions (final concentrations range from 0.78 nM to 46 µM) and the NPC collection at 8-point dilutions (final concentrations range from 0.59 nM to 46 µM). Compounds tested in follow-up screens were assayed at 11-point dilutions. Cells were incubated for 48 hours, followed by addition of 3 uL of CellTiter-Glo (Promega). After a 15min incubation at room temperature, samples were analyzed for luminescence intensity using a ViewLux High-throughput CCD imager equipped with clear filters.
Background: In qHTS, concentration-response curves come from the screen itself.
As for `Cc1cn[nH]c1`, the “activity change, negative = cytotoxicity” value is -12.6% (inactive).

As to `Cc1c(C)c2c(c(C)c1O)CCC(C)(COc1ccc(CC3SC(=O)NC3=O)cc1)O2` (stereo unspecified), the “activity change, negative = cytotoxicity” value was -3.77% (inactive).

As for `Cc1c(CN2CCN(C(=O)C(C)C)CC2)sc2c(N3CCOCC3)nc(-c3cnc(N)nc3)nc12`, the Potency is 1470 nM (active).

In the case of `COCC(=O)NCC=Cc1ccc2ncnc(Nc3ccc(Oc4ccc(C)nc4)c(C)c3)c2c1`, the Potency was 23300 nM (active).

For `OC[C@H](Cc1ccccc1)Nc1nc(Oc2ccc3c(c2)CCC3)nc2c1ncn2Cc1ccc(-c2ccccc2)cc1`, the Potency was 4650 nM (active).

`COc1ccc(-c2oc3cc(OC)ccc3c2C(=O)c2ccc(C#N)cc2)cc1`: the “activity change, negative = cytotoxicity” value is 9.4% (inactive).

Turning to `CCC(C)n1ncn(-c2ccc(N3CCN(c4ccc(OC[C@H]5CO[C@](Cn6cncn6)(c6ccc(Cl)cc6Cl)O5)cc4)CC3)cc2)c1=O` (stereo partly specified), the “activity change, negative = cytotoxicity” value was -17.1% (inactive).

For `Nc1nc2[nH]cc(CCc3ccc(C(=O)N[C@@H](CCC(=O)O)C(=O)O)cc3)c2c(=O)[nH]1`, the Potency was 2330 nM (active).

As for `C[C@]1(c2nc3c(C(N)=O)cccc3[nH]2)CCCN1`, the “activity change, negative = cytotoxicity” value is -1.78% (inactive).

Consider `COc1ccc(-c2ccc3c(N4CCOC[C@H]4C)nc(N4CCOC[C@H]4C)nc3n2)cc1CO`, for which the Potency is 117 nM (active).

For `Cn1cnc([N+](=O)[O-])c1Sc1ncnc2nc[nH]c12`, the Potency was 1890 nM (active).

Consider `NC(N)=NC(=O)c1nc(Cl)c(N)nc1N`, for which the Potency is 1170 nM (active).

`CN1CCN(CCCN2c3ccccc3Sc3ccc(C(F)(F)F)cc32)CC1`: the Potency is 26100 nM (active).

On to `Oc1cccc(-c2nc(N3CCOCC3)c3oc4ncccc4c3n2)c1`, for which the Potency is 1850 nM (active).

With `CS(=O)(=O)c1ccc(C(=O)Nc2ccc(Cl)c(-c3ccccn3)c2)c(Cl)c1`, the “activity change, negative = cytotoxicity” value is 10.5% (inactive).

Take `OC(CN1CCC(Cc2ccc(F)cc2)CC1)c1ccc(Cl)cc1` (stereo unspecified): the Potency is 3690 nM (active).

Turning to `CO[C@@H]1[C@H](N(C)C(=O)c2ccccc2)C[C@H]2O[C@]1(C)n1c3ccccc3c3c4c(c5c6ccccc6n2c5c31)C(=O)NC4`, the “activity change, negative = cytotoxicity” value was 20.2% (inactive).

`CCN(CC)CCCC(C)Nc1ccnc2cc(Cl)ccc12` (stereo unspecified): the “activity change, negative = cytotoxicity” value is -3.93% (inactive).

With `CCOc1ccn(-c2ccc(F)cc2)c(=O)c1C(=O)Nc1ccc(Oc2ccnc(N)c2Cl)c(F)c1`, the Potency was 13100 nM (active).

`CC(C=CC1=C(C)CCCC1(C)C)=CC=CC(C)=CC(=O)O`: the “activity change, negative = cytotoxicity” value is 8.81% (inactive).

With `CNCc1ccc(-c2[nH]c3cc(F)cc4c3c2CCNC4=O)cc1`, the Potency was 147 nM (active).

With `CCCS(=O)(=O)Nc1ccc(F)c(C(=O)c2c[nH]c3ncc(-c4ccc(Cl)cc4)cc23)c1F`, the Potency was 16500 nM (active).

For `O=C(c1cc(Cc2n[nH]c(=O)c3ccccc23)ccc1F)N1CCN(C(=O)C2CC2)CC1`, the Potency is 104 nM (active).

As to `COc1ccc(-c2ccc3c(N4CCOCC4)nc(N4C[C@@H](C)O[C@@H](C)C4)nc3n2)cc1CO`, the Potency is 293 nM (active).

For `O=NN(CCCl)C(=O)NCCCl`, the Potency is 16500 nM (active).

Turning to `O=C(NOC[C@H](O)CO)c1ccc(F)c(F)c1Nc1ccc(I)cc1F`, the “activity change, negative = cytotoxicity” value was -4.69% (inactive).

As to `CCC(C)(C)C(=O)O[C@H]1C[C@@H](C)C=C2C=C[C@H](C)[C@H](CC[C@@H]3C[C@@H](O)CC(=O)O3)[C@H]21`, the Potency is 5220 nM (active).

In the case of `CCOc1cc(N2CCC(O)CC2)ccc1Nc1ncc2c(n1)N(C)c1ccccc1C(=O)N2C`, the Potency was 46.5 nM (active).

`NCCCC(N)(C(=O)O)C(F)F` (stereo unspecified): the “activity change, negative = cytotoxicity” value was 3.99% (inactive).

Regarding `Nc1nc2ccc(OC(F)(F)F)cc2s1`, the Potency was 18500 nM (active).

In the case of `Cn1cnc2c(F)c(Nc3ccc(Br)cc3Cl)c(C(=O)NOCCO)cc21`, the “activity change, negative = cytotoxicity” value was -13.4% (inactive).
